Measured values reported in PubChem BioAssay (NCATS).
“And” between values parts separate entries of the source, which are not always exact repeats. Equal values may be shown once. Inconclusive results are not listed. Unmarked numbers belong to inactive results. The source made the active and inactive calls. The call rests on the fitted dose curve; in most records, active means well fitted inhibition curve with a large enough effect; inconclusive means small, poorly fitted or top-dose-only effect; inactive means flat fitted curve, though single readings scatter.

How the values were obtained:
CRL-7250 = normal cell line; experiment: Cytotoxic Profiling of Annotated Libraries Using Quantitative High-Throughput Screening (AID 1296008); conditions: Five cell lines viability, CellTiter-Glo ATP luminescence, 48-72 h; max response: active compounds read low; further: potency means the concentration at half of the fitted maximal effect; on max response: on the % scale 0 is the no-effect control and ±100 the full control effect
Summary of the method: (§1)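 Compounds were pin-transferred onto cells and incubated 48 or 72 hr at 37 degree Celsius, 95% humidity. CellTiter-Glo was added, plates sat 10 min at room temperature, then ATP-coupled luminescence was imaged as the viability read-out.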

HaCat = experiment: as above; conditions: Five cell lines viability, CellTiter-Glo ATP luminescence, 48-72 h; max response: active compounds read low
Summary of the method: as §1

HEK293 = experiment: as above; conditions: Five cell lines viability, CellTiter-Glo ATP luminescence, 48-72 h; max response: active compounds read low
Summary of the method: as §1

PC26 = experiment: qHTS profiling for inhibitors of Plasmodium falciparum proliferation (AID 504749);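 further: 0% = DMSO vehicle and full inhibition = artemisinin control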; conditions: P. falciparum in erythrocytes, SYBR Green DNA, 72 h; series mostly up to 28.7 µM
Summary of the method: (§2)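 Fluorescence of SYBR Green-bound parasite DNA, read at 485/535 nm, served as the growth measure. Infected erythrocytes were cultured with compound 72 h; artemisinin (0.29 uM) and DMSO wells defined the normalization range.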

PC49 = experiment: as above; conditions: P. falciparum in erythrocytes, SYBR Green DNA, 72 h; series mostly up to 28.7 µM
Summary of the method: as §2

SC27B = experiment: as above; conditions: P. falciparum in erythrocytes, SYBR Green DNA, 72 h; series mostly up to 28.7 µM
Summary of the method: as §2

TAB109 = experiment: as above; conditions: P. falciparum in erythrocytes, SYBR Green DNA, 72 h; series mostly up to 28.7 µM
Summary of the method: as §2

TAB113 = experiment: as above; conditions: P. falciparum in erythrocytes, SYBR Green DNA, 72 h; series mostly up to 28.7 µM
Summary of the method: as §2

TAB165 = experiment: as above; conditions: P. falciparum in erythrocytes, SYBR Green DNA, 72 h; series mostly up to 28.7 µM
Summary of the method: as §2

W2 = experiment: as above; conditions: P. falciparum in erythrocytes, SYBR Green DNA, 72 h; series mostly up to 28.7 µM
Summary of the method: as §2
Further: nearly all actives have a fitted effect of over 60% in size.

**Q.** What does the source list for `FC(F)(F)c1ccc(Nc2nc3ccc(Oc4ccnc(-c5ncc(C(F)(F)F)[nH]5)c4)cc3[nH]2)cc1`?
**A.** Potency (CRL-7250): 13.2 µM (active) and 14.6 µM (active); max response (HaCat): -7.61% and -42.8%

**Q.** With `CCc1ccc(C(=O)Nc2cc(CN3CCN(C)CC3)cc(C(F)(F)F)c2)cc1C#Cc1cnc2ccnn2c1` as the compound, how does the Potency (HEK293) read?
**A.** 10.5 µM (active)

**Q.** For `Cc1cnn(C)c1C(=O)Nc1cc(Nc2ccc3c(C=Cc4ccccn4)n[nH]c3c2)ccc1F`, which Potency (HEK293) is on record?
**A.** 3.72 µM (active)

**Q.** `C[C@H](NC(=O)[C@@H](O)c1cc(F)cc(F)c1)C(=O)N[C@@H]1C(=O)N(C)c2ccccc2-c2ccccc21` was tested. Which max response (CRL-7250) did it give?
**A.** -10.4%

**Q.** And the max response (HaCat)?
**A.** -6.76%

**Q.** Which results are given for `COC(=O)C1C2CC3c4[nH]c5cc(OC)ccc5c4CCN3CC2CC(OC(=O)c2cc(OC)c(OC)c(OC)c2)C1OC` (stereo not given)?
**A.** max response (CRL-7250): -19.7%; outcome (HaCat): inactive

**Q.** How did the max response (CRL-7250) turn out when `COc1ccc(S(=O)(=O)Nc2cc(-c3c(O)ccc4ccccc34)c(O)c3ccccc23)cc1` was run?
**A.** -21.5%

**Q.** And the max response (HaCat)?
**A.** -11.6%

**Q.** Which results are given for `O=C(NCc1ccccc1)[C@H](Cc1ccccc1)NC(=O)[C@@H]1O[C@@H]1C(=O)NCCc1ccc(O)cc1`?
**A.** outcome (CRL-7250): inactive; outcome (HaCat): inactive

**Q.** Which Potency (HEK293) does the source give for `CN1CCCN(C(=O)c2cccc(-c3ccc(C=C4C(=O)Nc5ccc(Cl)cc54)o3)c2)CC1` here?
**A.** 1.32 µM (active)

**Q.** How did the Potency (HEK293) turn out when `CCCCCN=C(N)NN=Cc1c[nH]c2ccc(OC)cc12` was run?
**A.** 7.43 µM (active)

**Q.** With `OCCN1C[C@H](O)[C@@H](O)[C@H](O)[C@@H]1CO` as the compound, how does the max response (CRL-7250) read?
**A.** -0.792%

**Q.** What about the outcome (HaCat) of the same compound?
**A.** inactive

**Q.** Which Potency (HEK293) does the source give for `C[C@H]1[C@@H](OC(=O)CCC(=O)O)O[C@@H]2O[C@@]3(C)CC[C@@H]4[C@H](C)CC[C@@H]1[C@@]24OO3` here?
**A.** 2.35 µM (active)

**Q.** Which results are given for `COc1cc(O)c2c(c1)C1OC1C[C@H](O)[C@H](O)C(=O)C=CC[C@H](C)OC2=O` (stereo not given in full)?
**A.** Potency (CRL-7250): 26.4 µM (active); Potency (HaCat): 23.5 µM (active)

**Q.** Which Potency (HEK293) does the source give for `COc1cc2c(cc1O)CCC1C2CC[C@@]2(C)C1CC[C@@H]2O` (stereo not given in full) here?
**A.** 1.18 µM (active)

**Q.** With `CC(C)C[C@H](NC(=O)[C@@H](NC(=O)c1cccc(-c2ccccc2)n1)[C@@H](C)O)B(O)O` as the compound, how does the Potency (CRL-7250) read?
**A.** 0.092 µM (active)

**Q.** And the Potency (HaCat)?
**A.** 526 nM (active) and 580 nM (active)

**Q.** With `CC(C)Oc1ccc(C(=O)N[C@H](CNC(=O)CN(C)C)Cc2ccc(-c3cn4cccc([C@H](C)O)c4n3)cc2)cc1Cl` as the compound, how does the Potency (HEK293) read?
**A.** 0.372 µM (active)

**Q.** What does the source list for `C[C@](Cc1c[nH]c2ccccc12)(NC(=O)OC1C2CC3CC(C2)CC1C3)C(=O)NC[C@H](NC(=O)CCC(=O)O)c1ccccc1` (stereo not given in full)?
**A.** outcome (CRL-7250): inactive; outcome (HaCat): inactive

**Q.** What does the source list for `O=C(Nc1cccc(Nc2ncc(Br)c(NCCc3cnc[nH]3)n2)c1)N1CCCC1`?
**A.** Potency (CRL-7250): 4.18 µM (active); Potency (HaCat): 9.35 µM (active)

**Q.** With `CC(=O)SCC(Cc1ccccc1)C(=O)NCC(=O)OCc1ccccc1` (stereo not given) as the compound, how does the max response (CRL-7250) read?
**A.** -7.71%

**Q.** What about the outcome (HaCat) of the same compound?
**A.** inactive

**Q.** For `COc1ccc2c(c1OC)C(=O)OC2[C@H]1c2c(cc3c(c2OC)OCO3)CCN1C` (stereo not given in full), which Potency (PC26) is on record?
**A.** inactive

**Q.** And the Potency (PC49)?
**A.** inactive

**Q.** What about the Potency (SC27B) of the same compound?
**A.** inactive

**Q.** What about the Potency (TAB109) of the same compound?
**A.** inactive

**Q.** And the Potency (TAB113)?
**A.** inactive

**Q.** And the Potency (TAB165)?
**A.** inactive

**Q.** And the Potency (W2)?
**A.** inactive

**Q.** And the Potency (CRL-7250)?
**A.** 0.833 µM (active)

**Q.** And the Potency (HaCat)?
**A.** 10.5 µM (active)

**Q.** Which Potency (HEK293) does the source give for `CCOc1cc2c(c(F)c1OCC)C(=N)N(CC(=O)c1cc(N3CCOCC3)c(OC)c(C(C)(C)C)c1)C2` here?
**A.** 16.4 µM (active)

**Q.** Which Potency (HEK293) does the source give for `CC[C@@]1([C@@H]2O[C@@H]([C@H]3O[C@@](O)(CO)[C@H](C)C[C@H]3C)C[C@H]2C)CC[C@H]([C@]2(C)CC[C@]3(C[C@H](O)[C@@H](C)[C@@H]([C@@H](C)[C@@H](OC)[C@H](C)C(=O)O)O3)O2)O1` here?
**A.** 0.144 µM (active)

**Q.** `CC(C)c1cnn2c(NCc3ccccc3)cc(NCCCCCCN)nc12` was tested. Which outcome (CRL-7250) did it give?
**A.** inactive

**Q.** What about the outcome (HaCat) of the same compound?
**A.** inactive

**Q.** With `CN(C)CC(=O)N1CCC(c2ccc(NC(=O)c3ncc(C#N)[nH]3)c(C3=CCCCC3)c2)CC1` as the compound, how does the outcome (CRL-7250) read?
**A.** inactive

**Q.** What about the max response (HaCat) of the same compound?
**A.** 3.1%

**Q.** And the outcome (HaCat)?
**A.** inactive

**Q.** For `Oc1ccc(-c2ccc(-c3cc(Nc4cccc(CNC5CC5)c4)n[nH]3)cc2)c(O)c1`, which Potency (HEK293) is on record?
**A.** 1.18 µM (active)

**Q.** With `C[C@H](NCc1ccc(OCc2cccc(F)c2)cc1)C(N)=O` as the compound, how does the Potency (HEK293) read?
**A.** 11.8 µM (active)

**Q.** What does the source list for `C[C@@]12C[C@@]3(O)O[C@@H](O1)[C@]1(COC(=O)c4ccccc4)[C@@H]3C[C@@]12O[C@@H]1O[C@H](CO)[C@@H](O)[C@H](O)[C@@H]1O`?
**A.** max response (CRL-7250): 4.21%; outcome (HaCat): inactive

**Q.** What does the source list for `CCCNS(=O)(=O)Nc1ncnc(OCCOc2ncc(Br)cn2)c1-c1ccc(Br)cc1`?
**A.** max response (CRL-7250): -8.99%; outcome (HaCat): inactive

**Q.** `CCc1cnn2c(NCc3ccc[n+]([O-])c3)cc(N3CCCC[C@@H]3CCO)nc12` was tested. Which Potency (HEK293) did it give?
**A.** 0.0332 µM (active)

**Q.** Which results are given for `C=C1C(=CC=C2CCC[C@]3(C)[C@@H]([C@H](C)CCCC(C)(C)O)CC[C@@H]23)C[C@@H](O)C[C@@H]1O`?
**A.** max response (CRL-7250): -5.17%; outcome (HaCat): inactive

**Q.** Which results are given for `CC(C)c1cc(C(C)C)c(CC(=O)NS(=O)(=O)Oc2c(C(C)C)cccc2C(C)C)c(C(C)C)c1`?
**A.** max response (CRL-7250): 4.74% and 1.75%; max response (HaCat): 0.698% and -52.4%

**Q.** Which Potency (HEK293) does the source give for `CC(C=CC1=C(C)CCCC1(C)C)=CC=CC(C)=CC(=O)Nc1ccc(O)cc1` here?
**A.** 6.79 µM (active)

**Q.** For `CCc1cc(C(C)=NOCc2ccc(C3CCCCC3)c(C(F)(F)F)c2)ccc1CN1CC(C(=O)O)C1`, which max response (CRL-7250) is on record?
**A.** 2.27%

**Q.** And the outcome (HaCat)?
**A.** inactive

**Q.** What does the source list for `O=C(C=CC=Cc1ccc2c(c1)OCO2)N1CCCCC1`?
**A.** max response (CRL-7250): -3.96%; max response (HaCat): -2.24%

**Q.** Which max response (CRL-7250) does the source give for `CCCCCCCN(CC)CCCC(O)c1ccc(NS(C)(=O)=O)cc1` (stereo not given) here?
**A.** 0.839%

**Q.** What about the outcome (HaCat) of the same compound?
**A.** inactive

**Q.** For `C=C[C@@H]1CN2CCC1C[C@H]2[C@H](O)c1ccnc2ccc(OC)cc12` (stereo not given in full), which max response (CRL-7250) is on record?
**A.** 3.01%

**Q.** What about the max response (HaCat) of the same compound?
**A.** -13.1%
